This passage reports outcome and AC50 results from PubChem BioAssay (EPA / NIEHS).

What all share (conditions): mRNA level, 48 h; actives raise or lower the signal
Read-out in experiment [1]: Glutamate-cysteine ligase regulatory (GCLM), GCLM (gene 2730)
Put plainly: LTEA_HepaRG_GCLM: Life Technologies and Expression Analysis (LTEA) Assay for Glutamate-cysteine ligase regulatory (GCLM) using HepaRG (AID 2283500). A digest of the protocol: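 Differentiated HepaRG cells exposed 48 h in serum-free induction medium to eight half-log concentrations up to 100 uM (0.5% DMSO). GCLM mRNA by TaqMan qRT-PCR, normalized to ACTB, GAPDH and POLR2A; bidirectional fit versus DMSO.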

Read-out in experiment [2]: Glutathione S-transferase M3 (GSTM3), GSTM3 (gene 2947)
The experiment is described as follows: LTEA_HepaRG_GSTM3: Life Technologies and Expression Analysis (LTEA) Assay for Glutathione S-transferase M3 (GSTM3) using HepaRG (AID 2283501). The gist of the method:
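Expression of GSTM3 is determined by qRT-PCR in human liver HepaRG cells treated 48 h with an 8-point half-log range from 100 uM in 0.5% DMSO.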

Read-out in experiment [3]: Heat shock 70 kDa protein 1 (HSPA1A), gene 3303
The experiment is described as follows: LTEA_HepaRG_HSPA1A: Life Technologies and Expression Analysis (LTEA) Assay for Heat shock 70 kDa protein 1 (HSPA1A) using HepaRG (AID 2283502). A digest of the protocol:
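Human HepaRG cells in serum-free induction medium were exposed in duplicate for 48 h to 8 half-log concentrations, highest 100 uM, in 0.5% DMSO. HSPA1A mRNA read by TaqMan qRT-PCR, normalized to ACTB, GAPDH, POLR2A, fitted bidirectionally against DMSO.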

Read-out in experiment [4]: Hypoxia-inducible factor 1-alpha (Homo sapiens) (UniProt Q16665)
The experiment is described as follows: LTEA_HepaRG_HIF1A: Life Technologies and Expression Analysis (LTEA) Assay for Hypoxia-inducible factor 1 (HIF1A) Trancription factor using HepaRG (AID 2283503). The gist of the method:
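Differentiated HepaRG cells in serum-free induction medium exposed 48 h, in duplicate, to 8-point half-log series from 100 uM in 0.5% DMSO. HIF1A mRNA measured by TaqMan qRT-PCR, normalized to ACTB/GAPDH/POLR2A, fitted bidirectionally versus DMSO.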

Read-out in experiment [5]: 3-Hydroxy-3-Methylglutaryl-CoA Synthase 2 (HMGCS2), HMGCS2 (gene 3158)
The experiment is described as follows: LTEA_HepaRG_HMGCS2: Life Technologies and Expression Analysis (LTEA) Assay for 3-Hydroxy-3-Methylglutaryl-CoA Synthase 2 (HMGCS2) using HepaRG (AID 2283504). The gist of the method:
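This steatosis marker was read as HMGCS2 mRNA change in HepaRG cells treated 48 h with up to 100 uM chemical. Normalisation used housekeeping genes; activity in either direction was fitted relative to 0.5% DMSO vehicle.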

Read-out in another experiment: HGF (gene 3082)
Put plainly: LTEA_HepaRG_HGF: Life Technologies and Expression Analysis (LTEA) Assay for Hepatocyte Growth Facto (HGF) using HepaRG (AID 2283505). A digest of the protocol:
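Using HepaRG monolayers kept in 0.5% DMSO, chemicals were tested in duplicate over eight half-log concentrations from 100 uM for 48 h. Endpoint: HGF mRNA change relative to DMSO, normalized to ACTB/GAPDH/POLR2A.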

Read-out in experiment [6]: Insulin Like Growth Factor 1 (IGF1), IGF1 (gene 3479)
Put plainly: LTEA_HepaRG_IGF1: Life Technologies and Expression Analysis (LTEA) Assay for Insulin Like Growth Factor 1 (IGF1) using HepaRG (AID 2283506). A digest of the protocol:
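Differentiated HepaRG cells in serum-free induction medium, exposed 48 h in duplicate to 8 half-log concentrations up to 100 uM in 0.5% DMSO. IGF1 mRNA by Fluidigm qRT-PCR, normalised to ACTB, GAPDH and POLR2A.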

Read-out in experiment [7]: Intercellular Adhesion Molecule 1 (ICAM1), ICAM1 (gene 3383)
The experiment is described as follows: LTEA_HepaRG_ICAM1: Life Technologies and Expression Analysis (LTEA) Assay for Intercellular Adhesion Molecule 1 (ICAM1) using HepaRG (AID 2283507). A digest of the protocol: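 Using the human liver line HepaRG, compounds are tested in duplicate over 48 h at concentrations up to 100 uM. Expression is determined by TaqMan qRT-PCR, normalized to endogenous controls, and analysed relative to 0.5% DMSO vehicle.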

Read-out in experiment [8]: Insulin-like growth factor-binding protein 1 (IGFBP1), IGFBP1 (gene 3484)
Put plainly: LTEA_HepaRG_IGFBP1: Life Technologies and Expression Analysis (LTEA) Assay for Insulin-like growth factor-binding protein 1 (IGFBP1) using HepaRG (AID 2283508). The gist of the method:
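HepaRG, 48 h, 8 conc. (max 100 uM, half-log), duplicates, 0.5% DMSO. Readout: TaqMan qRT-PCR, ACTB/GAPDH/POLR2A normalisation. Fit: bidirectional vs DMSO.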

Read-out in experiment [9]: Interleukin 6 (IL6), IL6 (gene 3569)
The experiment is described as follows: LTEA_HepaRG_IL6: Life Technologies and Expression Analysis (LTEA) Assay for Interleukin 6 (IL6) using HepaRG (AID 2283509). A digest of the protocol:
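HepaRG, ~100,000 cells/well, 48 h pre-culture; serum-free induction medium; cmpd 8-pt half-log from 100 uM, 0.5% DMSO, duplicate, 48 h. Lysis in RLT, TaqMan qRT-PCR; gain or loss vs DMSO.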

Active and inactive are the calls of the source. The calls were made as follows: active = hit-call score of the fitted dose curve at least 0.9, where 1 is the maximum; inactive = score below 0.9.

Hypoxia-inducible factor 1-alpha (Homo sapiens), sequence (Q16665 whole entry, looked up): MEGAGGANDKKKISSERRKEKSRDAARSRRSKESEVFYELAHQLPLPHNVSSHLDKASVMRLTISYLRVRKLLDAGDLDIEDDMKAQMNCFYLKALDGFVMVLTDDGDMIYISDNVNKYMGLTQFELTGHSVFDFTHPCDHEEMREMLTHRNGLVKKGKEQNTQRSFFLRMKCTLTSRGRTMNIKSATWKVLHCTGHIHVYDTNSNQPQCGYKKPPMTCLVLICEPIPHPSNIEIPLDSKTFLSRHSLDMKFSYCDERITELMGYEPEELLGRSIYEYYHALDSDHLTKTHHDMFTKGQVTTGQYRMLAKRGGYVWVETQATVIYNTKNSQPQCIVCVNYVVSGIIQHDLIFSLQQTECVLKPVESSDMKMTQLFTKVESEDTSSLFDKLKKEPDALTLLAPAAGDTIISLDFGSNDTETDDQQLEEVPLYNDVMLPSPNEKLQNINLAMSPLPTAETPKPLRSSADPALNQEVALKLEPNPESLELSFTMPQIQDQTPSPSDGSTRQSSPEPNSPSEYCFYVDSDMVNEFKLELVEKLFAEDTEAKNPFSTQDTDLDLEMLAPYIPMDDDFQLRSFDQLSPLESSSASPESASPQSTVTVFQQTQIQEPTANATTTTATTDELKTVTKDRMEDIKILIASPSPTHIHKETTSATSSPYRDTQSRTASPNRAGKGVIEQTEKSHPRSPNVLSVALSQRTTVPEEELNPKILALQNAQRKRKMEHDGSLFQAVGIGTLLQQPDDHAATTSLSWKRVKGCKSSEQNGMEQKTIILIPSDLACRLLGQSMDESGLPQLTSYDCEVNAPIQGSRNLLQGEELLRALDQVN

On to `COP(=S)(OC)SCn1nnc2ccccc2c1=O`, for which the result (in experiment [1]; in experiment [2]; in experiment [3]; in [4]; in [5]; with HGF (gene 3082)) was inactive. The compound was classed as inactive in [6], in experiment [7], in [8] and in experiment [9].
As for `Cc1nc(N(C)C)nc(OC(=O)N(C)C)c1C`, the call (in experiment [1]; in experiment [2]; in [3]; in [4]; in [5]; with HGF (gene 3082)) was inactive. Besides, the compound was classed as inactive in experiment [6], in experiment [7], in experiment [8] and in experiment [9].
Consider `Clc1nc(Cl)nc(Nc2ccccc2Cl)n1`, for which the compound was called inactive (in experiment [1]; in experiment [2]; in experiment [3]; in experiment [4]; in experiment [5]; with HGF (gene 3082)). The call in experiment [6], in experiment [7], in experiment [8] and in [9] was inactive.
As for `Nc1c(Cl)c(Cl)nc(C(=O)O)c1Cl`, the compound was classed as inactive (in experiment [1]; in experiment [2]; in [3]; in experiment [4]; in [5]; with HGF (gene 3082)). Also, the call in experiment [6], in [7], in [8] and in experiment [9] was inactive.
Consider `C=CCOC(=O)C(C)(C)OC(=O)c1cc(-n2c(=O)cc(C(F)(F)F)n(C)c2=O)ccc1Cl`, for which the compound was classed as inactive (in experiment [1]; in experiment [2]; in [3]; in [4]; in [5]; with HGF (gene 3082)). The result in experiment [6], in experiment [7], in [8] and in [9] was inactive.
Take `CCN(CC)c1nc(C)cc(OP(=S)(OC)OC)n1`: the compound was called inactive (in [1]; in [2]; in [3]; in experiment [4]; in experiment [5]; in the experiment with HGF (gene 3082)). Also, the result in experiment [6], in [7], in experiment [8] and in [9] was inactive.
The AC50 is the concentration giving half of the maximal activity seen. As for `O=C1C2CC=CCC2C(=O)N1SC(Cl)(Cl)Cl` (stereo not given), the call (in [1]; in [2]; in experiment [3]; in [4]; in experiment [5]; with HGF (gene 3082)) was inactive. Moreover, the compound was classed as inactive in [6], in experiment [7] and in experiment [9]. Moreover, the AC50 in experiment [8] is 20.2 µM (active).
On to `CC1(C)CCC(=Cc2ccc(Cl)cc2)C1(O)Cn1cncn1` (stereo not given), for which the compound was classed as inactive (in [1]; in experiment [2]; in experiment [3]; in experiment [4]; in experiment [5]; with HGF (gene 3082)). Moreover, the call in experiment [7], in experiment [8] and in experiment [9] was inactive. In addition, the AC50 in [6] is 25 µM (active).
`Nc1c(Cl)c(F)nc(OCC(=O)O)c1Cl`: the compound was classed as inactive (in experiment [1]; in experiment [2]; in [3]; in experiment [4]; in experiment [5]; with HGF (gene 3082)). For the same compound, the outcome in experiment [6], in experiment [7], in experiment [8] and in [9] was inactive.
Consider `CC(C)NC(=O)N1CC(=O)N(c2cc(Cl)cc(Cl)c2)C1=O`, for which the AC50 is 27.8 µM (active) in experiment [1], 13.2 µM (active) in experiment [5] and 3.79 µM (active) in experiment [6]. For the same compound, the compound was classed as inactive (in experiment [2]; in [3]; in [4]; with HGF (gene 3082); in experiment [7]; in experiment [8]). Besides, the result in experiment [9] was inactive.
Take `COc1ccc(-c2ccccc2)cc1NNC(=O)OC(C)C`: the compound was called inactive (in experiment [1]; in [2]; in experiment [3]; in experiment [4]; in experiment [5]; with HGF (gene 3082)). Further, the result in experiment [6], in experiment [7], in [8] and in experiment [9] was inactive.
Turning to `COP(=O)(OC)O/C(C)=C/C(=O)N(C)C`, the result (in experiment [1]; in [2]; in experiment [3]; in [4]; in [5]; with HGF (gene 3082)) was inactive. Also, the call in experiment [6], in [7], in experiment [8] and in experiment [9] was inactive.
On to `N#Cc1c[nH]cc1-c1cccc2c1OC(F)(F)O2`, for which the AC50 is 93.2 µM (active) in [1]; 50 µM (active) in experiment [2]; 83.4 µM (active) in [4]; 79.3 µM (active) in experiment [5]; 69 µM (active) in [8]. The compound was called inactive (in experiment [3]; with HGF (gene 3082); in experiment [6]; in experiment [7]; in experiment [9]).
For the compound `COCc1cnc(C2=NC(C)(C(C)C)C(=O)N2)c(C(=O)O)c1` (stereo not given), the result (in [1]; in experiment [2]; in experiment [3]; in experiment [4]; in experiment [5]; in the experiment with HGF (gene 3082)) was inactive. Moreover, the call in experiment [6], in [7], in experiment [8] and in experiment [9] was inactive.
Regarding `COC(=O)N(C(=O)N1CO[C@@]2(C(=O)OC)Cc3cc(Cl)ccc3C2=N1)c1ccc(OC(F)(F)F)cc1`, the compound was classed as inactive (in experiment [1]; in [2]; in experiment [3]; in [4]; with HGF (gene 3082); in experiment [7]). Moreover, the result in [9] was inactive. In addition, the AC50 is 40 µM (active) in experiment [5], 4.25 µM (active) in [6] and 40 µM (active) in experiment [8].
For the compound `Cc1cc(C)nc(Nc2ccccc2)n1`, the outcome (in experiment [1]; in experiment [2]; in experiment [3]; in [4]; in experiment [5]; with HGF (gene 3082)) was inactive. Further, the result in experiment [6], in experiment [7], in experiment [8] and in experiment [9] was inactive.
Turning to `CCCN(CC)CC1COC2(CCC(C(C)(C)C)CC2)O1` (stereo not given), the result (in experiment [1]; in experiment [2]; in experiment [3]; in experiment [4]; in experiment [5]; in the experiment with HGF (gene 3082)) was inactive. Besides, the call in experiment [6], in [7], in experiment [8] and in experiment [9] was inactive.
In the case of `COC(=O)c1c(C(F)F)nc(C(F)(F)F)c(C2=NCCS2)c1CC(C)C`, the compound was called inactive (in [1]; in experiment [2]; in experiment [3]; in experiment [4]; in experiment [5]; in the experiment with HGF (gene 3082)). Moreover, the compound was called inactive in [6], in experiment [7], in experiment [8] and in experiment [9].
